ABHD5 PLIN5 PPI = blocks binding of human ABHD5 to perilipin-5. Q00G26+Q8WTS1. Split G. princeps luciferase complementation, luminescence, 4 h. inhibition, % at 4 µM. 0.78% of 360,000 active. AID 602281;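 active means inhibition above the mean inhibition across every tested compound plus 3 SD, cut at about 22% in these data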;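 further: 0% = DMSO only wells and the 100% control is not disclosed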
HIF-2a inh = inhibitors of HIF-2a | 786-0 RCC cells HIF-2a reporter, luciferase luminescence, overnight | inhibition, % at 18.8 µM | 0.72% of 360,000 active | AID 624352;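 active means inhibition of the luminescence signal of 40% or more relative to plate controls, in a single-dose primary screen at 18.75 µM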
Mdm2-MdmX inh = human Mdm2/MdmX binding inhibition. SaOS-2 split-luciferase Mdm2/MdmX complementation, luminescence. inhibition, % at 8 µM. O15151+Q00987. 3% of 330,000 active;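 active means inhibition of at least 50% at 8 µM in the primary screen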
Target sequence (O15151 whole entry, looked up): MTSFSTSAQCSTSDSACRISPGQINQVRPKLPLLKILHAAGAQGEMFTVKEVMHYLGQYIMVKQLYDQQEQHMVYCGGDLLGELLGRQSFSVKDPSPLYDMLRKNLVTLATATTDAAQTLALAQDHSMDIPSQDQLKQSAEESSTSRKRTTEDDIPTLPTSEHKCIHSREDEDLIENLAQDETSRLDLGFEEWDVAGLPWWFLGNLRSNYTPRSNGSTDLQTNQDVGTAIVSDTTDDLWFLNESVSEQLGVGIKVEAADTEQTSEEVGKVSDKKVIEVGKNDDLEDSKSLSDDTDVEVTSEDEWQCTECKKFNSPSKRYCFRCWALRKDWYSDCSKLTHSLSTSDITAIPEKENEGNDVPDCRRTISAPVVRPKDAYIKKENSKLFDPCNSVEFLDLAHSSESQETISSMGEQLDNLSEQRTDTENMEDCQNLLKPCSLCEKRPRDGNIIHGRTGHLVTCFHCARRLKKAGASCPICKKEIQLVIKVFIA
Target sequence (Q00987 whole entry, looked up): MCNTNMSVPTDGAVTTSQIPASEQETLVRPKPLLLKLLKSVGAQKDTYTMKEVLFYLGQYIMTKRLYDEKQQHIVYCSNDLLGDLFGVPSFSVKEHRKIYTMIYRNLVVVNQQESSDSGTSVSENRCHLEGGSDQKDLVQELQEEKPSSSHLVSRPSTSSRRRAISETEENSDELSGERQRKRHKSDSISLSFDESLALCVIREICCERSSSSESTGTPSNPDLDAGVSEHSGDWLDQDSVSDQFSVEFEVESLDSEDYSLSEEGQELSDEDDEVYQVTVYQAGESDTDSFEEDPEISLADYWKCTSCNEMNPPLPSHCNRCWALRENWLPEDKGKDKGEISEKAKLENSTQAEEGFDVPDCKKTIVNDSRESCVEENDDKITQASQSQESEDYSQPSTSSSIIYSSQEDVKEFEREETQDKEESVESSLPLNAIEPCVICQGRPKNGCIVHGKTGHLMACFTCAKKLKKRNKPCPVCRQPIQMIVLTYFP
KKLEB tox = counter-screen for CF NF-kB inhibitors: cytotoxicity; KKLEB CF airway cells viability, ATPlite luminescence, overnight; stronger effect = lower value; cells stimulated with P. aeruginosa culture filtrate; activity change (cytotoxicity), % at 5 µM; 0.36% of 360,000 active;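 active means corrected activity change at or below -50% at 5 µM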
CF NFkB inh = cystic fibrosis NF-kB activation inhibition. KKLEB NF-kB-GFP reporter, PAF-induced, GFP fluorescence overnight. inhibition, % at 5 µM. 0.86% of 360,000 active. AID 588850;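 active means at least 50% inhibition at 5 µM, scaled per plate between neutral and stimulator controls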;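 further: PAF is a Pseudomonas aeruginosa culture filtrate used as stimulus; plate controls were PAF-stimulated DMSO wells for no effect and unstimulated DMSO wells for full effect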
Peg3 promoter = Peg3 promoter activity inhibition; HeLa PEG-Prom luciferase reporter, luminescence, overnight; inhibition, % at 20 µM; 1.7% of 360,000 active; AID 588405;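 active means inhibition of at least 50% at 20 µM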
Active calls of the source: *; . = not tested or not shown. Shown are actives, neighbours in structure and some others; about 4.6% of the full set was active somewhere.

SMILES | ABHD5 PLIN5 PPI | HIF-2a inh | Mdm2-MdmX inh | KKLEB tox | CF NFkB inh | Peg3 promoter
CC(=O)Oc1ccc2nc(/C=C/c3ccccc3)oc(=O)c2c1 | -4 | -78 | 12 | 12 | 8 | -1
O=C(CCCCCNc1nc(=S)[nH]c2ccccc12)NCc1ccccc1Cl | . | . | -4 | . | . | .
CC(C)=CCc1c(O)cc(O)c2c(=O)c(O[C@@H]3O[C@@H](C)[C@H](O)[C@@H](O)[C@H]3O)c(-c3ccc(O)cc3)oc12 | 5 | 0 | 16 | 14 | 68* | 38
Cc1onc(-c2c(F)cccc2Cl)c1C(=O)OCC(=O)N(C)c1ccccc1 | 9 | 3 | . | 24 | -37 | 2
O=C(Sc1n[nH]c(=O)[nH]c1=O)c1ccccc1 | -26 | 0 | . | -1 | -6 | 9
O=C(/C=C1\NC2(CCCC2)Cc2ccccc21)C(=O)N/N=C/c1ccc(O)c(O)c1 | 2 | 20 | 33 | -5 | 1 | 57*
C[C@H](CO)N1C[C@H](C)[C@@H](CN(C)S(=O)(=O)c2ccc(F)cc2)Oc2ccc(NC(=O)C3CCCCC3)cc2C1=O | -8 | 4 | 4 | -18 | 11 | 5
COc1ccc(OC)c(NC(=O)CC2SC(=Nc3ccc(F)cc3)N(CCC3=CCCCC3)C2=O)c1 (stereo not drawn) | -8 | -15 | 21 | -1 | 9 | 7
CN1CCN(c2ccc([N+](=O)[O-])cc2C(=O)N2CCCCC2)CC1 | 5 | 7 | -41 | 8 | 14 | -7
C[C@]12C=CC(=O)C=C1CC[C@@H]1C2[C@@H](O)C[C@@]2(C)C1CC[C@]2(O)C(=O)COC(=O)CCC(=O)O (stereo partly drawn) | -2 | 25 | -2 | 2 | 74* | -6
Cc1cc(C(=O)CSc2nnc(-c3ccccc3)n2Cc2ccc3c(c2)OCO3)c(C)n1C | -2 | 37 | 20 | 2 | 7 | 4
C=CC[C@]12C=C(OC)C(=O)C(OC)=C1O[C@@H](c1ccc3c(c1)OCO3)[C@H]2C | 1 | 9 | 0 | 6 | 2 | 5
CC(C)CNC(=O)c1c(N)n(/N=C/c2ccccn2)c2nc3ccccc3nc12 | 2 | 3 | 22 | -1 | 2 | 54*
CC1COc2ccccc2N1C(=O)c1ccc(Cl)cc1 (stereo not drawn) | 3 | 13 | 11 | 2 | 4 | 13
Oc1ccc(C[C@H]2CNC(=S)N2C[C@H]2CCCN2C[C@H](Cc2ccccc2)N2C[C@H](Cc3ccc(O)cc3)N(CC3CCCCCC3)C2=S)cc1 | 4 | -17 | . | -21 | 45 | 76*
CCc1ccc(S(=O)(=O)Nc2cc(SCC(=O)O)c(O)c3ccccc23)cc1 | 3 | -2 | 20 | 4 | 64* | -2
O=C(Cc1cccs1)Nc1cccc(-c2nc3cc4ccccc4cc3[nH]2)c1 | 2 | -382 | . | -71* | 81* | -49
COc1cc(-c2cnc3c(NC=O)cc(-c4cccc(NC(C)=O)c4)cn23)cc(OC)c1OC | 9 | 26 | . | -67* | 84* | 64*
CC1(C(=O)Nc2cnc3ccccc3c2)CCN1CCc1ccccc1 (stereo not drawn) | 1 | 0 | . | 0 | 17 | 51*
O=c1c2ccccc2nnn1CSc1ccccc1F | 0 | -117 | -108 | -26 | 26 | -129
CCCNC(=O)C1(C)CCN(Cc2cccc(OC(=O)c3ccccc3)c2)C1 (stereo not drawn) | -2 | -3 | . | -10 | 8 | 1
CCCCn1c(=N)n(CC(O)COc2cccc(C)c2)c2ccccc21 (stereo not drawn) | 2 | 7 | 44 | -9 | 5 | 70*
CC(=O)OCC(=O)C1(O)CCC2C3CCC4CC(O)CCC4(C)C3C(=O)CC21C (stereo not drawn) | 3 | 10 | . | 10 | -21 | 6
CC1Cc2ccccc2N1C(=O)c1cc2sccc2n1Cc1ccc(F)cc1 (stereo not drawn) | 0 | 20 | 49 | -7 | 17 | 54*
COc1ccc(OC)c(S(=O)(=O)Nc2ccc(O)c3ccccc23)c1 | -1 | 4 | 20 | -15 | 64* | 67*
SMILES | ABHD5 PLIN5 PPI | HIF-2a inh | Mdm2-MdmX inh | KKLEB tox | CF NFkB inh | Peg3 promoter
COc1cc(OC)nc(C(NC(=O)C2CCN(Cc3c[nH]c4ccccc34)CC2)c2ccc(Cl)cc2)n1 (stereo not drawn) | 2 | -1 | . | -21 | 14 | 101*
Cc1cccc(CN2CCc3c([nH]c4ccccc34)C2C(C)(C)C)n1 (stereo not drawn) | 1 | 20 | 3 | -2 | 8 | 14
Cc1oc2ccc(O)c(CN3CCOCC3)c2c1C(=O)c1ccc(Cl)cc1 | 0 | 8 | 22 | -11 | 31 | 19
COc1ccc(OC)c(-c2cc(C(=O)Nc3sc4c(c3C#N)CCC(C)C4)c3ccccc3n2)c1 (stereo not drawn) | 4 | 9 | 0 | -52* | 38 | 3
COc1cc(N2CCCC2)c(OC)cc1/C=C(/C#N)c1ccc(Br)cc1 | -2 | 1 | -37 | -3 | -60 | 53*
COc1ccc(C(=O)N=C2CCC(C#N)=C3c4cc(OC)c(OC)cc4CCN23)cc1 | -5 | 17 | 5 | -10 | 21 | 51*
CCc1ccc(S(=O)(=O)Nc2ccc(O)c3ccccc23)cc1 | -12 | 12 | 34 | -50 | 94* | 21
COc1ccc(C(=O)/C=C/c2ccc(OCc3ccccc3)cc2)cc1CSCC(=O)O | 4 | 2 | 5 | -26 | 39 | 25
Cc1cc2c(=O)[nH]c(N)nc2[nH]1 | 3 | 18 | . | -2 | 8 | 9
CCn1c2ccccc2c2cc(/C=N/NC(=O)c3ccc(O)cc3)ccc21 | -4 | -45 | -4 | -7 | -2 | 3
Cc1ccc(C2=NOC(=O)/C2=C\c2ccc(C)o2)cc1 | 7 | 42* | 4 | -4 | 0 | 36
CC(=O)O[C@]1(C(C)=O)CC[C@H]2[C@@H]3C[C@H](C)C4=CC(=O)CC[C@]4(C)[C@H]3CC[C@@]21C | 6 | 12 | 16 | 21 | 53* | -21
CCOc1ccc(S(=O)(=O)Nc2cc(SCC(=O)O)c(O)c3ccccc23)cc1 | -18 | 0 | . | -40 | 91* | 20
O=C(C/C=N\O)Nc1ccc(Oc2ccccc2)cc1 | 4 | 6 | -1 | 7 | -14 | 5
